Data on 40 compounds can be found in ChEMBL document CHEMBL3433997, “St. Jude Leishmania screening dataset” (2016).

Solute carrier family 2, facilitated glucose transporter member 1 (Homo sapiens), sequence (P11166 whole entry): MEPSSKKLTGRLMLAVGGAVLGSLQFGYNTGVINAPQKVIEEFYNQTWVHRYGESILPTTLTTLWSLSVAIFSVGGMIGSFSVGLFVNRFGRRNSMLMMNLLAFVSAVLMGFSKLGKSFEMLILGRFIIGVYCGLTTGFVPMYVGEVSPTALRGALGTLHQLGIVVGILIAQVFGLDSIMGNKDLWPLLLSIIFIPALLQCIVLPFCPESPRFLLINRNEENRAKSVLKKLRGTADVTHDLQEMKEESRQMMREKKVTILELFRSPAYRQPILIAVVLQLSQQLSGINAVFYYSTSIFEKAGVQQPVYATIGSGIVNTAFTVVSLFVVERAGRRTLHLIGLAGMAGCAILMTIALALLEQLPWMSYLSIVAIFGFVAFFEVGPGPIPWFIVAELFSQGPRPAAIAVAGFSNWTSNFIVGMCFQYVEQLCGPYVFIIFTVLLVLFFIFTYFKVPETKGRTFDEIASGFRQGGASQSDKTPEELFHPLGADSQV

The first experiment concerns the target Solute carrier family 2, facilitated glucose transporter member 1 (Homo sapiens) (UniProt P11166). In words: ST_JUDE_LEISH: Cytotoxicity at 2uM final concentration against transgenic Leishmania Mexicana promastigotes LmGLUT1 that are glucose transport deficient and complemented with the human glucose transporter GLUT1. Activity is measured by DNA content using SYBR green in vitro. It counts as functional.
With `N#Cc1ccc(N2CCN(Cc3cccc(-c4cccc(-c5nc6cc(C(F)(F)F)ccc6[nH]5)c4)c3)CC2)nc1`, the inhibition was 0.03%.

For the compound `COc1ccc2nccc([C@@H](O)CN3CCC(NCc4nc5c(cc4F)SCC(=O)N5)C(F)C3)c2c1` (stereo not given in full), the inhibition worked out at 5.83%.

In the case of `CCN(CCCN1CCCCC1)c1cc(C)nc(Nc2ccc(C)cc2C)n1`, the inhibition worked out at 1.88%.

For `c1ccc2c(c1)ncc1c3ccccc3[nH]c21`, the inhibition was 7.76%.

For the compound `Cc1ccc(NC(=O)Nc2ccccc2)cc1-c1ccc(C(=O)Nc2ccncc2)cc1`, the inhibition amounted to 9.17%.

Take `O=C(Nc1cccc(CN2CCCN(CCc3ccccc3)CC2)c1)c1ccc(Cl)c(Cl)c1`: the inhibition is 8.79%.

Turning to `CCn1c(C2CCN(CCC3CCN(C(=O)/C=C/c4ccc(Cl)c(Cl)c4)CC3)CC2)nc2ccccc21`, the inhibition came out at 3.31%.

In the case of `Cc1[nH]c(C)c(-c2ccc(CCc3ccc(F)cc3F)cc2)c(=O)c1Br`, the inhibition is -0.51%.

For the compound `COCC(C)n1c(SCC(=O)Nc2cc(C(F)(F)F)ccc2Cl)nc2ccccc2c1=O` (stereo not given), the inhibition was 6.25%.

For the compound `COCCN1CCC(NCC(C)(C)c2nc(-c3ccc(Cl)c(O)c3)c(-c3ccncc3)[nH]2)CC1`, the inhibition came to 4.86%.

In the case of `COc1cc(Cc2cnc(N)nc2N)cc(OCCCOc2ccccc2)c1OC`, the inhibition was determined as 7.68%.

Consider `COc1ccc(Cn2c(SCc3ccc(C)cc3)nc3cc(OC)c(OC)cc3c2=N)cc1Cl`, for which the inhibition was -0.1%.

`CC(Oc1cccc(Cl)c1)C(=O)N1CCc2ccccc21` (stereo not given): the inhibition is -1.29%.

As to `Cc1ccc(NC(=O)c2cc([N+](=O)[O-])ccc2NCc2cccnc2)cc1Cl`, the inhibition stood at 1.5%.

On to `CC(C(=O)NC1CCN(c2ccnc(Nc3ccc(F)cc3)n2)C1)c1ccc(Cl)cc1` (stereo not given), for which the inhibition is 1.1%.

Consider `O=[N+]([O-])c1ccc(C=NNc2nc3ccccc3[nH]2)cc1`, for which the inhibition is -0.91%.

`O=C(NC1CCCC1)c1ccc(N2CCC(NCc3cccc(C(F)(F)F)c3)CC2)cc1`: the inhibition is -0.33%.

With `FC(F)(F)c1ccc2[nH]ccc(=NN=Cc3ccccc3)c2c1`, the inhibition was 1.45%.

Regarding `NC1CCCN(Cc2cccc(-c3ccc(-c4nc5ccccc5[nH]4)s3)c2)C1` (stereo not given), the inhibition amounted to 0.99%.

Regarding `Cc1ccc2c(=O)n(C)c(=O)n(C)c2n1`, the inhibition is 6.05%.

As for `COc1cccc2c(C)cc(NCc3ccc(Cl)cc3)nc12`, the inhibition was 4.96%.

For the compound `O=C(Nc1ccc(Cl)c(C(F)(F)F)c1)N[C@H]1CCN(CCCCCNC(=O)C2CC2c2ccc(Cl)c(Cl)c2)C1` (stereo not given in full), the inhibition was -1.57%.

For the compound `Cc1cccc2nc(-c3ccc(-c4ccc(NC(=O)C(C)CN5CCN(C)CC5)cc4)s3)[nH]c12` (stereo not given), the inhibition came out at 3.39%.

`NC1CCN(CCNCc2cccc(-c3ccc(-c4nc5cc(F)ccc5[nH]4)cc3)c2)C1` (stereo not given): the inhibition was determined as 7.06%.

On to `Cc1nc(C(=O)N2CCCC[C@H]2CNC(=O)c2ccc(-c3ccc(N4CCCC4=O)cc3C)cc2)c(-c2ccc(F)cc2)s1`, for which the inhibition was -1.91%.

Turning to `COc1ccc(C(F)(F)F)cc1N1CCN(CCCCNC(=O)c2ccc(NC(=O)c3ccc(Cl)cc3)cc2)CC1`, the inhibition worked out at 0.14%.

With `CNCCNCc1cccc(-c2ccc(-c3nc4ccccc4[nH]3)cc2)c1`, the inhibition is -1.56%.

Regarding `Cc1ccc(Nc2nc3cc(N(C)c4ccnc(Nc5cccc(CS(C)(=O)=O)c5)n4)ccc3o2)cc1`, the inhibition worked out at 5.07%.

As for `O=C(Nc1cccc(-c2cccc(-c3nc4cc(C(F)(F)F)ccc4[nH]3)c2)c1)c1cccnc1`, the inhibition was determined as 0.56%.

Take `CCc1ccc(N2C(N)=NC(N)=NC2(C)C)cc1`: the inhibition amounted to 0.74%.

Turning to `COc1cccc(-c2cnc(-c3ccncc3)nc2C2CCN(Cc3ccc(NC(C)=O)cc3)CC2)c1`, the inhibition was 3.49%.

In the case of `CCCCOC(=O)NCCCC[C@H](NC(=O)OC(C)(C)C)C(=O)N[C@H](C(=O)OC(c1ccccc1)c1ccccc1)[C@H]1O[C@@H](n2ccc(=O)[nH]c2=O)[C@@H]2OC(C)(C)O[C@@H]21`, the inhibition came out at 0.88%.

In the case of `N=C(N)c1ccc(C(=O)Nc2cccc(C(=N)N)c2)cc1`, the inhibition is -0.57%.

Consider `COc1ccc(-c2ccc3c(-c4cccc(S(C)(=O)=O)c4)cnc(N)c3c2)cc1`, for which the inhibition turned out to be 0.83%.

For `CC(=O)Nc1ccc(CN(Cc2cccc(OC(C)(C)C)c2)Cc2ccc3c(c2)OCCO3)cc1`, the inhibition was 4.55%.

For the compound `COc1ccc(C(=O)Cn2nc(-c3ccc(Cl)cc3)ccc2=O)c(OC)c1`, the inhibition came out at 1.41%.

As for `Cc1ccc(C(=O)Nc2cccc([N+](=O)[O-])c2)cc1S(=O)(=O)N1CC(C)CC(C)C1` (stereo not given), the inhibition was 6.34%.

Turning to `Cc1cc2cc(NC(=O)Nc3ccnc4ccccc34)ccc2n1C`, the inhibition stood at 0.22%.

In the case of `O=S(=O)(c1ccc(OC(F)(F)F)cc1)C1CC2CCC(C1)N2S(=O)(=O)c1ccc(Cl)c(C(F)(F)F)c1` (stereo not given), the inhibition amounted to 11.6%.

As to `COc1ccc(CN2CCC(NCc3cccc([N+](=O)[O-])c3)CC2)cc1`, the inhibition is 5.28%.

A further experiment concerns the target Hexose transporter 1 (Plasmodium falciparum) (UniProt O97467). In words: ST_JUDE_LEISH: Cytotoxicity at 2uM final concentration against transgenic Leishmania Mexicana promastigotes LmPfHT that are glucose transport deficient and complemented with the Plasmodium falciparum hexose transporter. Activity is measured by DNA content using SYBR green in vitro. Type of experiment: functional.
On to `N#Cc1ccc(N2CCN(Cc3cccc(-c4cccc(-c5nc6cc(C(F)(F)F)ccc6[nH]5)c4)c3)CC2)nc1`, for which the inhibition is 0.73%.

Turning to `COc1ccc2nccc([C@@H](O)CN3CCC(NCc4nc5c(cc4F)SCC(=O)N5)C(F)C3)c2c1` (stereo not given in full), the inhibition was determined as 3.21%.

Turning to `CCN(CCCN1CCCCC1)c1cc(C)nc(Nc2ccc(C)cc2C)n1`, the inhibition came to 1.53%.

For `c1ccc2c(c1)ncc1c3ccccc3[nH]c21`, the inhibition was determined as 7.76%.

Regarding `Cc1ccc(NC(=O)Nc2ccccc2)cc1-c1ccc(C(=O)Nc2ccncc2)cc1`, the inhibition came to 7.89%.

With `O=C(Nc1cccc(CN2CCCN(CCc3ccccc3)CC2)c1)c1ccc(Cl)c(Cl)c1`, the inhibition stood at 8.5%.

For `CCn1c(C2CCN(CCC3CCN(C(=O)/C=C/c4ccc(Cl)c(Cl)c4)CC3)CC2)nc2ccccc21`, the inhibition amounted to 1.31%.

With `Cc1[nH]c(C)c(-c2ccc(CCc3ccc(F)cc3F)cc2)c(=O)c1Br`, the inhibition is -1.51%.

On to `COCC(C)n1c(SCC(=O)Nc2cc(C(F)(F)F)ccc2Cl)nc2ccccc2c1=O` (stereo not given), for which the inhibition stood at 4.88%.

As for `COCCN1CCC(NCC(C)(C)c2nc(-c3ccc(Cl)c(O)c3)c(-c3ccncc3)[nH]2)CC1`, the inhibition was found to be 8.59%.

As for `COc1cc(Cc2cnc(N)nc2N)cc(OCCCOc2ccccc2)c1OC`, the inhibition stood at 4.04%.

As to `COc1ccc(Cn2c(SCc3ccc(C)cc3)nc3cc(OC)c(OC)cc3c2=N)cc1Cl`, the inhibition was -4.17%.

As for `CC(Oc1cccc(Cl)c1)C(=O)N1CCc2ccccc21` (stereo not given), the inhibition is -1.34%.

For `Cc1ccc(NC(=O)c2cc([N+](=O)[O-])ccc2NCc2cccnc2)cc1Cl`, the inhibition was 0.38%.

As for `CC(C(=O)NC1CCN(c2ccnc(Nc3ccc(F)cc3)n2)C1)c1ccc(Cl)cc1` (stereo not given), the inhibition turned out to be 0.7%.

For the compound `O=[N+]([O-])c1ccc(C=NNc2nc3ccccc3[nH]2)cc1`, the inhibition came to 0.53%.

In the case of `O=C(NC1CCCC1)c1ccc(N2CCC(NCc3cccc(C(F)(F)F)c3)CC2)cc1`, the inhibition is -0.97%.

As to `FC(F)(F)c1ccc2[nH]ccc(=NN=Cc3ccccc3)c2c1`, the inhibition was -0.56%.

Turning to `NC1CCCN(Cc2cccc(-c3ccc(-c4nc5ccccc5[nH]4)s3)c2)C1` (stereo not given), the inhibition was 0.63%.

For `Cc1ccc2c(=O)n(C)c(=O)n(C)c2n1`, the inhibition was determined as 2.94%.

Take `COc1cccc2c(C)cc(NCc3ccc(Cl)cc3)nc12`: the inhibition worked out at 4.71%.

`O=C(Nc1ccc(Cl)c(C(F)(F)F)c1)N[C@H]1CCN(CCCCCNC(=O)C2CC2c2ccc(Cl)c(Cl)c2)C1` (stereo not given in full): the inhibition is 1.02%.

Take `Cc1cccc2nc(-c3ccc(-c4ccc(NC(=O)C(C)CN5CCN(C)CC5)cc4)s3)[nH]c12` (stereo not given): the inhibition stood at 3.1%.

For the compound `NC1CCN(CCNCc2cccc(-c3ccc(-c4nc5cc(F)ccc5[nH]4)cc3)c2)C1` (stereo not given), the inhibition came to 11.1%.

As for `Cc1nc(C(=O)N2CCCC[C@H]2CNC(=O)c2ccc(-c3ccc(N4CCCC4=O)cc3C)cc2)c(-c2ccc(F)cc2)s1`, the inhibition is -0.31%.

Consider `COc1ccc(C(F)(F)F)cc1N1CCN(CCCCNC(=O)c2ccc(NC(=O)c3ccc(Cl)cc3)cc2)CC1`, for which the inhibition amounted to 1.22%.

In the case of `CNCCNCc1cccc(-c2ccc(-c3nc4ccccc4[nH]3)cc2)c1`, the inhibition amounted to 0.67%.

As for `Cc1ccc(Nc2nc3cc(N(C)c4ccnc(Nc5cccc(CS(C)(=O)=O)c5)n4)ccc3o2)cc1`, the inhibition worked out at 4.21%.

Consider `O=C(Nc1cccc(-c2cccc(-c3nc4cc(C(F)(F)F)ccc4[nH]3)c2)c1)c1cccnc1`, for which the inhibition was 0.29%.

Consider `CCc1ccc(N2C(N)=NC(N)=NC2(C)C)cc1`, for which the inhibition was determined as 1.29%.

Turning to `COc1cccc(-c2cnc(-c3ccncc3)nc2C2CCN(Cc3ccc(NC(C)=O)cc3)CC2)c1`, the inhibition was 4.22%.

As for `CCCCOC(=O)NCCCC[C@H](NC(=O)OC(C)(C)C)C(=O)N[C@H](C(=O)OC(c1ccccc1)c1ccccc1)[C@H]1O[C@@H](n2ccc(=O)[nH]c2=O)[C@@H]2OC(C)(C)O[C@@H]21`, the inhibition was found to be 0.71%.

For `N=C(N)c1ccc(C(=O)Nc2cccc(C(=N)N)c2)cc1`, the inhibition was found to be 0.84%.

As to `COc1ccc(-c2ccc3c(-c4cccc(S(C)(=O)=O)c4)cnc(N)c3c2)cc1`, the inhibition came to 1%.

Consider `CC(=O)Nc1ccc(CN(Cc2cccc(OC(C)(C)C)c2)Cc2ccc3c(c2)OCCO3)cc1`, for which the inhibition was 2.67%.

With `COc1ccc(C(=O)Cn2nc(-c3ccc(Cl)cc3)ccc2=O)c(OC)c1`, the inhibition is 1.16%.

As to `Cc1ccc(C(=O)Nc2cccc([N+](=O)[O-])c2)cc1S(=O)(=O)N1CC(C)CC(C)C1` (stereo not given), the inhibition came to 5.86%.

Take `Cc1cc2cc(NC(=O)Nc3ccnc4ccccc34)ccc2n1C`: the inhibition was 0.43%.

Take `O=S(=O)(c1ccc(OC(F)(F)F)cc1)C1CC2CCC(C1)N2S(=O)(=O)c1ccc(Cl)c(C(F)(F)F)c1` (stereo not given): the inhibition was 12.9%.

As to `COc1ccc(CN2CCC(NCc3cccc([N+](=O)[O-])c3)CC2)cc1`, the inhibition turned out to be 7.16%.
